T cruzi growth-1 = T. cruzi intracellular proliferation inhibitors, primary screen, cell-based, beta-gal Tulahuen parasites, NIH3T3 host, luminescence; inhibition, % at 8.34 µM; T. cruzi beta-gal in NIH3T3, GalScreen luminescence, 90 h; actives 5.9% (n = 77,000);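 active = mean inhibition above about 93%, with at least 55% of replicates each passing it, limit read from the data, passing the limit was not always enough; inconclusive = only one of those two conditions holds; inactive = neither condition holds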
Pf Dd2 growth = P. falciparum Dd2 growth inhibitors, primary screen, SYBR Green fluorescence, single dose replicates. 72 h; hits give low values. activity change, % at 10 µM. actives 2.3% (n = 94,000); in the data active = activity change below about -80%; inconclusive = no clear call, values can overlap the other calls
C diff HTS = C. difficile growth inhibitors, primary screen, HTS. Clostridium difficile clinical isolate growth, OD600, 24 h; hits give low values. growth activity, negative = inhibition, % at 16 µg/mL (by protocol). actives 0.25% (n = 86,000). AID 1259249, 2017;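 active = mean growth activity at or below -80% and every replicate also at or below -80%; inconclusive = mean at or below -80% but some replicate above -80%; inactive = mean growth activity above -80%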;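 note: 0% = DMSO wells and -100% = levofloxacin 16 µg/mL wells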
T cruzi growth-2 = T. cruzi intracellular proliferation inhibitors, confirmation, cell-based, NIH3T3 host, beta-gal parasite, luminescence, cherry-pick. T. cruzi beta-gal in NIH3T3, GalScreen luminescence, 90 h. shares compounds with T cruzi growth-1. actives 72% (n = 5,600). inhibition, % at 8.35 µM;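 active = mean replicate inhibition above about 95% and at least 55% of replicates individually reaching it, limit read from the data; inconclusive = only one of the two criteria is met; inactive = neither criterion is met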
T cruzi growth-3 = inhibitors of intracellular T. cruzi replication, confirmation, NIH3T3 host cells, beta-gal parasites, cherry-pick, set 2; shares compounds with T cruzi growth-1; T. cruzi beta-gal in NIH3T3, GalScreen luminescence, 90 h; inhibition, % at 2.09 µM; actives 21% (n = 5,600); AID 651740, 2012;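 active = mean inhibition above about 95%, with at least 55% of replicates also reaching it, limit read from the data; inconclusive = meets just one of the two conditions; inactive = meets neither condition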;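 note: plate controls were neutral control median for no effect and positive control median for full effect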
NIH3T3 tox = cytotoxicity in mouse NIH/3T3 fibroblasts, confirmation, cytotoxicity control for T. cruzi proliferation inhibitor project, cell-based, cherry-pick, single point | shares compounds with T cruzi growth-1 | NIH/3T3 viability, CellTiter-Glo ATP luminescence, 90 h | cytotoxicity (signal decrease), % at 8.35 µM | actives 14% (n = 5,600) | AID 651742, 2012;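 active = mean signal decrease across replicates above about 35% based on untreated-well scatter, with enough replicates individually passing, limit read from the data; inconclusive = no rule stated though some were filed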;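 note: 0% = median of neutral control wells and 100% = median of positive control wells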
NIH3T3 tox 2 = NIH/3T3 fibroblast cytotoxicity, confirmation, cytotoxicity control, cell-based, cherry-pick, single point, set 2 | shares compounds with T cruzi growth-1 | NIH/3T3 viability, CellTiter-Glo ATP luminescence, 90 h | inhibition, % at 24.9 µM | actives 56% (n = 5,600);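 active = mean loss of cell viability signal at or above a set limit, and enough replicates individually reaching it; inconclusive = meets only the mean limit or only the replicate share; inactive = meets neither condition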;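 note: 0% = median of neutral control wells and 100% = median of positive control wells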
The depositor's hits bear a star; u = inconclusive; x = no result shown. Hits are enriched below; roughly 6.8% of the tested compounds scored in any of these assays.

SMILES	T cruzi growth-1	Pf Dd2 growth	C diff HTS	others
N#C[C@H]1[C@@H](c2ccc(C3=CCCCC3)cc2)[C@@H](CO)N1C(=O)c1cccc(F)c1	61	-31	-5
C[C@H](O)C#Cc1ccc([C@@H]2[C@H]3CN(C(=O)c4ccc5c(c4)OCO5)CCCCN3[C@H]2CO)cc1	33	17	-8
COc1ccc(S(=O)(=O)N2CCCCN3[C@H](CO)[C@@H](c4ccc(C#CCC(C)C)cc4)[C@@H]3C2)cc1	38	-19	3
Cc1noc(C)c1NC(=O)NCC[C@@H]1CC[C@H](NC(=O)Nc2cccc(Cl)c2)[C@H](CO)O1	12	0	x
O=S(=O)(c1ccccc1)N1CCCCN2[C@@H](CO)[C@H](c3ccc(-c4cncnc4)cc3)[C@@H]2C1	21	20	1
Cc1ccc(-c2ccc([C@H]3[C@@H](CO)N4CCCCN(C(=O)c5ccc(F)cc5)C[C@H]34)cc2)cc1	103*	-50	22	T cruzi growth-2=106*;T cruzi growth-3=101*;NIH3T3 tox=46*;NIH3T3 tox 2=104*
CCN(C[C@H]1N[C@H](CO)[C@H]1c1ccc(C2=CCCC2)cc1)C(=O)c1ccncc1	104*	-62	1	T cruzi growth-2=-13;T cruzi growth-3=-4;NIH3T3 tox=-14;NIH3T3 tox 2=20
C[C@@H]1CN([C@H](C)CO)C(=O)c2cccc(NS(=O)(=O)c3ccccc3)c2O[C@H]1CN(C)Cc1ccc(C(=O)Nc2ccccc2N)cc1	x	-78	0
CC(=O)N1CCCCN2[C@@H](CO)[C@H](c3ccc(C#Cc4ccccc4F)cc3)[C@@H]2C1	88	-4	-2
O=C(C[C@@H]1C=C[C@H](NC(=O)c2ccccn2)[C@H](CO)O1)NCc1cccc(F)c1	-23	19	2
OC[C@@H]1Nc2ccc(-c3ccccc3)cc2[C@H]2[C@@H]1CCN2Cc1ccccc1F	50	-23	71
COc1ccc(CN(C)C[C@@H]2Oc3ccc(NC(=O)Nc4ccc(OC)cc4)cc3CC(=O)N([C@@H](C)CO)C[C@@H]2C)cc1	29	4	-6
COc1cccc(NC(=O)Nc2ccc3c(c2)C(=O)N(C)C[C@H](OC)[C@@H](C)CN[C@H](C)CO3)c1	-9	7	x
C[C@@H]1CN([C@H](C)CO)C(=O)c2cccc(NS(=O)(=O)c3cccs3)c2O[C@H]1CN(C)Cc1ccc(C(=O)Nc2ccccc2N)cc1	x	-70	2
Cc1ccccc1-c1ccc([C@@H]2[C@H](CO)N3CCCCN(C(=O)Nc4ccc(F)cc4)C[C@@H]23)cc1	103*	-25	-99*	T cruzi growth-2=92;T cruzi growth-3=107*;NIH3T3 tox=117*;NIH3T3 tox 2=103*
CO[C@H]1CN(C)C(=O)c2cc(NC(=O)C3CC3)ccc2OC[C@H](C)N(CC2CCCC2)C[C@H]1C	3	-14	-1
O=C(c1cccc(F)c1)N1CCCCN2[C@H](CO)[C@@H](c3ccc(-c4ccc(F)cc4)cc3)[C@@H]2C1	104*	13	19	T cruzi growth-2=105*;T cruzi growth-3=u;NIH3T3 tox=19;NIH3T3 tox 2=106*
COc1ccc(S(=O)(=O)Nc2ccc3c(c2)C(=O)N([C@H](C)CO)C[C@@H](C)[C@H](CN(C)C)OCCCC[C@H](C)O3)cc1	-10	7	-3
C[C@@H]1CCCCO[C@H](CN(C)C(=O)C2CCCCC2)[C@@H](C)CN([C@@H](C)CO)C(=O)c2cc(NC(=O)c3ccncc3)ccc2O1	18	-37	-5
C[C@@H]1CCCCO[C@@H](CN(C)S(=O)(=O)c2ccccc2)[C@@H](C)CN([C@@H](C)CO)C(=O)c2cc(NC(=O)Nc3ccccc3)ccc2O1	30	-75	x
COc1ccc(S(=O)(=O)N[C@@H]2CC[C@@H](CCNC(=O)Cc3ccccn3)O[C@@H]2CO)cc1	-28	27	x
C[C@@H]1CCCCO[C@H](CN(C)S(=O)(=O)c2ccccc2)[C@H](C)CN([C@H](C)CO)C(=O)c2cc(NS(=O)(=O)c3ccccc3)ccc2O1	107*	-43	x	T cruzi growth-2=115*;T cruzi growth-3=41;NIH3T3 tox=-21;NIH3T3 tox 2=-18
C/C=C/c1cnc2c(c1)C(=O)N([C@H](C)CO)C[C@H](C)[C@H](CN(C)S(=O)(=O)c1ccc(F)cc1)O2	-5	-9	-2
CO[C@@H]1CN(C)C(=O)c2ccc(NS(=O)(=O)c3cn(C)cn3)cc2OC[C@H](C)N(C)C[C@H]1C	-12	-14	x
CC(C)C#Cc1ccc2c(c1)O[C@@H](CN(C)C(=O)c1cccc(F)c1)[C@@H](C)CN([C@H](C)CO)S2(=O)=O	105*	-67	16	T cruzi growth-2=102*;T cruzi growth-3=61;NIH3T3 tox=15;NIH3T3 tox 2=54*
SMILES	T cruzi growth-1	Pf Dd2 growth	C diff HTS	others
O=C(C[C@@H]1CC[C@@H](NC(=O)c2ccncc2)[C@@H](CO)O1)NCC1CCCCC1	-24	16	x
COc1ccccc1NC(=O)N1CCCCN2[C@H](CO)[C@H](c3ccc(-c4cccc(F)c4)cc3)[C@@H]2C1	115*	-71	-2	T cruzi growth-2=101*;T cruzi growth-3=110*;NIH3T3 tox=22;NIH3T3 tox 2=37*
COCC#Cc1ccc2c(c1)O[C@@H](CN(C)Cc1ccccn1)[C@H](C)CN([C@H](C)CO)S2(=O)=O	8	-44	-4
C[C@H]1CN([C@@H](C)CO)C(=O)c2cc(N(C)C)ccc2O[C@H]1CN(C)C(=O)Nc1ccccc1	x	30	-1
C[C@@H]1CN([C@H](C)CO)S(=O)(=O)c2ccc(-c3ccc(F)cc3)cc2O[C@@H]1CN(C)C(=O)C1CC1	-126	13	-5
OC[C@@H]1[C@@H](c2ccccc2)C2(CN(CCC(F)(F)F)C2)N1Cc1ccccc1	x	-79	27
O=C(Nc1ccccc1F)N1CC(=O)N2[C@@H](CO)[C@@H](c3ccc(C#Cc4ccccc4)cc3)[C@@H]2C1	x	-9	3
CC(C)CC#Cc1ccc2c(c1)O[C@@H](CN(C)C(=O)Cc1cccnc1)[C@@H](C)CN([C@@H](C)CO)S2(=O)=O	x	-32	1
COc1ccc(S(=O)(=O)N2C[C@@H](O)COC[C@@H]3O[C@H](CC(=O)NCc4ccc(Cl)c(Cl)c4)CC[C@H]32)cc1	143*	-31	13	T cruzi growth-2=110*;T cruzi growth-3=36;NIH3T3 tox=u;NIH3T3 tox 2=33*
CC(C)CC#Cc1ccc2c(c1)O[C@@H](CN(C)Cc1cccnc1)[C@H](C)CN([C@H](C)CO)S2(=O)=O	87	x	21

Screening data: PubChem BioAssay, Broad Institute
